# Screening data: PubChem BioAssay, National Center for Advancing Translational Sciences (NCATS)
# A selection: hits, their analogues and other compounds. The true share with any hit is near 14%.
# FBPA Giardia inh = qHTS Assay for Inhibitors of Fructose-1,6-bisphosphate Aldolase from Giardia Lamblia | Potency, µM (doses to about 59.6 µM), actives largely listed as inhibitors | purified Giardia FBPA | hit rate 0.71% among 290,000 | A8B2U2; also: nearly all actives have a fitted effect of over 55% in size
# Target sequence (A8B2U2 whole entry, looked up): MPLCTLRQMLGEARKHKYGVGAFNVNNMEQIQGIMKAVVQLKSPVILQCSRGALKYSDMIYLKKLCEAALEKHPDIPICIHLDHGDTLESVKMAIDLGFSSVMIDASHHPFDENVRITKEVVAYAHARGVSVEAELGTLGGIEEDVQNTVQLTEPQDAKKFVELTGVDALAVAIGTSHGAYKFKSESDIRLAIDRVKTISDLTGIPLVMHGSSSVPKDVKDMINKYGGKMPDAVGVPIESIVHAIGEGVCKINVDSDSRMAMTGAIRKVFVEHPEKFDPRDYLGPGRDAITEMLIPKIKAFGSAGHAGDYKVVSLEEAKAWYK
#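 Giardia FBPA (40 nM reagent) was preincubated 10 min at RT with compound (up to 57.5 uM final), then substrate plus GAPDH/TPI/NAD/arsenate coupling system with diaphorase/resazurin was added; resorufin fluorescence (525/598 nm) was read after 20 min.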
# Pf growth 48h = Primary qHTS for delayed death inhibitors of the malarial parasite plastid, 48 hour incubation. Potency, µM (series often up to 28.7 µM), usual class: inhibitors. hit rate 5.9% among 310,000. P. falciparum luciferase growth in erythrocytes, 48 h
#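 Luminescence readout; reporter = integrated firefly luciferase in P. falciparum. RBC culture at 2% hematocrit, 0.1% parasitemia final, 37 C/5% CO2; decreased signal taken as growth inhibition.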
# Pf growth 96h = Primary qHTS for delayed death inhibitors of the malarial parasite plastid, 96 hour incubation. P. falciparum luciferase reporter growth, 96 h. Potency, µM (doses to about 28.7 µM), usual class: inhibitors. hit rate 6.9% among 320,000
#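 96 h incubation, 37 C, 5% CO2, of luciferase-reporter P. falciparum-infected RBCs (2% hematocrit, 0.05% parasitemia final) with test compounds; endpoint luminescence.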
# HCMV inh = qHTS Assay for inhibitors of the human cytomegalovirus (HCMV); HFF cells, HCMV-luciferase reporter, 72 h; active compounds read low; activity change, negative = inhibition, % at 57.5 µM; hit rate 4.5% among 410,000; AID 1259415, 2018; in the data active = activity change below about -60%; inconclusive = no clear call, values can overlap the other calls; inactive = above about -39%
#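 Human foreskin fibroblasts infected with luciferase-reporter HCMV at MOI 1 PFU/cell, compounds at two doses. Luciferase measured 72 h post infection; normalized to buffer-only basal and Salinomycin (10uM) controls.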
# Sm TGR inh = qHTS Assay for the Inhibitors of Schistosoma Mansoni Peroxiredoxins; hit rate 3% among 360,000; Potency, µM (series often up to 114 µM), actives largely listed as inhibitors; purified TGR, DTNB reduction, TNB absorbance 405 nm; Schistosoma mansoni thioredoxin glutathione reductase (TGR), Q962Y6; AID 485364, 2010; also: nearly all actives have a fitted effect of over 60% in size
#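 First, TGR (20 nM dispensed) and NADPH were mixed with compound. Second, a 15 min room-temperature incubation followed. Third, further NADPH and then DTNB were added to start the reaction. Finally, TNB absorbance was monitored kinetically.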
# Hits are given with their value; . = inactive; ? = inconclusive; / = no result given; + = active, no number; [ ] = remark or other dose. Unless noted, calls follow the shape of the dose curve; as a rule, active = well fitted curve in the direction sought with a large enough effect; inconclusive = small, poorly fitted or top-dose-only effect, or another doubt; inactive = no such curve, though single readings can be large; an effect the other way counts as inactive or inconclusive.
SMILES,FBPA Giardia inh,Pf growth 48h,Pf growth 96h,HCMV inh,Sm TGR inh
COc1ccc(OC)c(-n2c(-c3cccc(O)c3)n[nH]c2=S)c1,.,0.738µM,.,.,.
COC(=O)C(C)n1cnc2c(nnn2-c2ccc(OC)cc2)c1=O (centres undefined),.,.,4.15µM,.,.
C/C=C(\C)CN1CCC(n2nccc2NC(=O)c2ccc3c(c2)OCO3)CC1,.,.,.,.,.
Cc1nn(-c2ccccc2)c(-n2cccc2)c1C(=O)NCCc1ccc(Cl)cc1,/,/,/,-99.8,.
CC1Cc2ccccc2N1S(=O)(=O)c1ccc2c(c1)n(C)c(=O)c(=O)n2C (centres undefined),.,9.28µM,?,.,.
C[C@]12[C@H](O)CC3C(CC[C@@H]4C[C@@H](O)CC[C@]34C)[C@@]1(O)CC[C@@H]2C1=CC(=O)OC1 (some centres undefined),.,/,/,/,/
Clc1ccc2c(c1)Nc1ccccc1CC2,/,/,/,.,/
Nc1nnc(CC(=O)N/N=C\c2cc([N+](=O)[O-])ccc2O)s1,.,.,10µM,.,.
O=C(Nc1ccc(N2CCN(C(=O)c3ccc(Cl)cc3)CC2)cc1)c1ccc2c(c1)OCCO2,.,/,?,-92,.
COc1ccc(NC(=S)Nc2cccc(C)n2)cc1,.,4.65µM,?,?,.
CCc1ccc(CN2C(=O)c3ccccc3C2C(=O)NC(C)CC)cc1 (centres undefined),.,.[0.00184 µM],.,.,.
O=C(CSc1nc2ccccc2n1Cc1ccccc1)N1CCN(c2ccc(F)cc2)CC1,/,/,/,.,.
CS(=O)(=O)Nc1cccc(-c2nccc(Nc3ccc(F)cc3)n2)c1,.,/,/,/,/
COc1ccc(OC)c(NC(=O)c2nnn(CC(=O)Nc3ccc(C(C)C)cc3)c2N)c1,/,/,/,-63,.
COc1ccc(-n2c(SCC(=O)N/N=C/c3ccccc3OCC(=O)O)nc3ccccc3c2=O)cc1,.,.,.,.,.
CCCn1nc(NS(=O)(=O)c2cccc3nonc23)c2cc3cccc(C)c3nc21,/,.,?,.,.
CCOC(=O)C1=C(C)Nc2nc(SCC)nn2C1c1ccc(OC)cc1 (centres undefined),.,.,13µM,.,.
O=C(N/N=C/c1sc(N2CCCCC2)nc1-c1cccs1)C1CC1,?,10µM,5.2µM,?,.
CCSc1nnc(N2C(=O)c3ccc(C(=O)c4ccc(C(=O)O)cc4)cc3C2=O)s1,.,.,10µM,?,.
C=CCN1C(=O)c2ccccc2Sc2ccc(C(=O)N3CCC4(CC3)OCCO4)cc21,.,?,10µM,-66,.
CCOC(=O)C(NC(=O)c1ccccc1)=C(C)C,.,/,.,.,.
COc1ccc(C(NC(=O)/C=C\c2ccco2)c2ccc(OC)c(OC)c2)cc1 (centres undefined),.,?,?,.,13µM
CC(C)CNc1c2c(nc3ccccc13)CCC2,.,10µM,?,-68,.
CCOC(=O)N1CCC(NS(=O)(=O)c2ccc(C)cc2)CC1,.,.,?,?,.
O=S(=O)(c1ccccc1)N1N=C(c2cccs2)CC1c1cccc(O)c1 (centres undefined),/,.,?,.,.
SMILES,FBPA Giardia inh,Pf growth 48h,Pf growth 96h,HCMV inh,Sm TGR inh
COc1ccc(CC(=O)Nc2c(C(=O)Nc3ccc(F)cc3)oc3ccccc23)cc1OC,/,/,/,.,.
O=[N+]([O-])c1ccc2oc(-c3ccccc3)nc2c1,.,.,.,.,.
NS(=O)(=O)c1ccc(CNC(=O)/C=C/c2ccco2)cc1,.,.,.,.,1.6µM
CCN(CC)CCNC(=O)c1ccc(NC(=O)c2ccc3c(c2)CCC3)cc1,.,5.22µM,3.7µM,.,.
CCC(C)(C)n1nnnc1CN1CCC(NC(=O)c2ccc(Br)cc2)CC1,.,?,4.15µM,.,.
CCOc1ccccc1C(=O)N1CCN(c2ccc(C(F)(F)F)cn2)CC1,.,.,.,?,.
COc1ccc(CNC(=O)CSc2nn3c(=O)c(C(C)(C)C)nnc3s2)cc1OC,.,?,?,?,.
CCc1ccccc1NC(=O)Cn1ccn(-c2cc(C)cc(C)c2)c(=O)c1=O,/,/,/,-64.0,.
O=C1C=CC(=O)C(C2=C3C(=O)N(CCc4ccccc4)CC(=O)N3CCC2)=C1,18µM,.,.,-99,0.28µM
COc1cccc(O)c1CN1CCC(n2nccc2NC(=O)c2ccc3c(c2)OCO3)CC1,/,12µM,.,.,.
COCC(=O)N1CCC2(CC1)CCN(c1ccccn1)CC2,.,/,/,/,/
CC(=O)N1CCN(Cc2nc3cc(NC(=O)c4ccc(Cl)cc4)ccc3n2C)CC1,.,/,.,-80,.
NS(=O)(=O)c1ccc(CNC(=S)NCc2ccc(Cl)cc2)cc1,.,.,.,.,.
O=C(NC(=S)NNC(=O)c1cnccn1)c1ccc(Cl)cc1,.,4.15µM,?,.,.
CN(c1ccccc1)S(=O)(=O)c1ccc(C(=O)NCC(c2ccco2)N2CCCCC2)cc1 (centres undefined),/,?,7.38µM,-62.9,.
CN(Cc1ccco1)c1ncncc1-c1ccc2c(c1)OCO2,.,/,/,/,/
NC(N)=Nc1nc2cc([N+](=O)[O-])ccc2o1,.,.,.,-71,.
COc1ccc(-c2noc(CCC(=O)N3CCN(c4cccc(C)c4C)CC3)n2)cc1,/,/,/,.,/
Clc1ccc(-c2nnc(-c3ccco3)nc2N2CCCCC2)cc1,.,.,?,?,2.82µM
CCOc1cc(/C=N/NC(=O)Cn2nc([N+](=O)[O-])cc2C)cc(Br)c1OCc1ccccc1F,.,/,.,-96.2,.
CCC(=O)Nc1cc(=O)[nH]c2nc(-c3ccc(Cl)cc3)nn12,.,0.262µM,?,.,.
CCN(CC)C(=O)C1=C(C)N(Cc2ccc(C(C)(C)C)cc2)C(=O)C(CC(=O)NCCCN(C)C)C1 (centres undefined),/,/,/,.,/
Nc1c(/C=C2/C=CC(=O)C(O)=C2)c(=O)nc2sc(CC(=O)N3CCCCC3)nn12,?,.,.,.,.
O=C(Nc1ccccc1)N1CC2CC(C1)c1cccc(=O)n1C2 (centres undefined),.,.,.,.,.
COc1cccc(NC(=O)Cn2c(=O)c3c(ncn3Cc3ccccc3)n(Cc3ccccc3)c2=O)c1,.,/,0.828µM,.,.
COc1ccc2c(c1)[nH]c1c(N3CCN(Cc4ccc5c(c4)OCO5)CC3)ncnc12,.,2.6µM,?,.,.
O=C(Nc1nc2ccccc2n1Cc1ccc(Cl)cc1)c1ccco1,?,11.7µM,.,.,.
O=C1NC(=O)C2(CCCC2)N1,/,/,/,.,/
CCOC(=O)c1cccc(NC(=O)CC(c2ccc(F)cc2)N2Cc3ccccc3C2=O)c1 (centres undefined),/,/,/,.,.
